# ALDH1A1 inh: qHTS Assay for Inhibitors of Aldehyde Dehydrogenase 1 (ALDH1A1) | Potency, µM (titrated, usually from 75.3 µM), for inactives: top-dose activity, negative = inhibition, actives largely listed as inhibitors | Purified ALDH1A1, NADH fluorescence, propionaldehyde substrate | Aldehyde dehydrogenase 1A1 (Homo sapiens), P00352 | 7.3% of 220,000 active;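 further: potency means the concentration at half of the fitted maximal effect; plate controls were no enzyme wells and a reference inhibitor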
# PNC assembly inh: High Content Assay for Compounds that inhibit the Assembly of the Perinucleolar Compartment | PC3M PTB-GFP, PNC prevalence imaging, 16 h; hits give low values | activity change (PNC), negative = inhibition, % at 10 µM | 3.1% of 140,000 active;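 active means readout at or below -70, meaning at least 70% loss of cells showing the perinucleolar compartment, a nuclear body marking cancer cells; inconclusive means readout between -30 and a set limit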;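 further: plate controls were DMSO wells for no effect and camptothecin positive control wells for full effect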
#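 PC3M cells stably expressing PTB-GFP, 750–1000 cells/well, treated 16 h at 37 °C with compound (23 nl of library stock), in duplicate. After paraformaldehyde fixation and Hoechst stain, imaged at 20x; PNC prevalence scored by image analysis.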
# IMPase Li cell: qHTS Assay for Identifying the Cell-Membrane Permeable IMPase Inhibitors: Potentiation with Lithium; CHO-M1 cells, IP1 TR-FRET (IP-One), carbachol + lithium; Potency, µM (titrated, usually from 59.4 µM), for the others: at the highest dose activity, negative = IMPase inhibition, hits mostly inhibitors; 0.35% of 210,000 active; AID 1457, 2008; active means well fitted curve in the direction sought with a large enough effect; inconclusive means small, poorly fitted or top-dose-only effect, or another doubt; inactive means no such curve, though single readings can be large; an effect the other way counts as inactive or inconclusive;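 further: IP1 builds up when IMPase is blocked and the TR-FRET signal falls; potency means the concentration at half of the fitted maximal effect; plate controls were basal vehicle for no effect and high inhibitor control for full effect; nearly all actives have a fitted effect of over 50% in size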
#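 Readout is a homogeneous TR-FRET IP1 immunoassay (Ex 320, Em 665 and 620), where raised cytosolic IP1 lowers signal. Cells were CHO-M1 treated 30 min at 37C with test compounds plus a little lithium; AC50 values came from Hill-equation fitting.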
# ALOX12 inhib: qHTS Assay for Inhibitors of 12-hLO (12-human lipoxygenase); Polyunsaturated fatty acid lipoxygenase ALOX12 (Homo sapiens), P18054; purified 12-hLO, xylenol orange hydroperoxide absorbance; Potency, µM (titrated, usually from 57.1 µM), without a hit: top-dose activity change, negative = inhibition, most hits filed as inhibitors; 0.12% of 150,000 active; AID 1452, 2008; active means well fitted curve in the direction sought with a large enough effect; inconclusive means small, poorly fitted or top-dose-only effect, or another doubt; inactive means no such curve, though single readings can be large; an effect the other way counts as inactive or inconclusive; further: potency means the concentration at half of the fitted maximal effect; nearly all actives have a fitted effect of over 55% in size
# Target sequence (P18054 whole entry, looked up): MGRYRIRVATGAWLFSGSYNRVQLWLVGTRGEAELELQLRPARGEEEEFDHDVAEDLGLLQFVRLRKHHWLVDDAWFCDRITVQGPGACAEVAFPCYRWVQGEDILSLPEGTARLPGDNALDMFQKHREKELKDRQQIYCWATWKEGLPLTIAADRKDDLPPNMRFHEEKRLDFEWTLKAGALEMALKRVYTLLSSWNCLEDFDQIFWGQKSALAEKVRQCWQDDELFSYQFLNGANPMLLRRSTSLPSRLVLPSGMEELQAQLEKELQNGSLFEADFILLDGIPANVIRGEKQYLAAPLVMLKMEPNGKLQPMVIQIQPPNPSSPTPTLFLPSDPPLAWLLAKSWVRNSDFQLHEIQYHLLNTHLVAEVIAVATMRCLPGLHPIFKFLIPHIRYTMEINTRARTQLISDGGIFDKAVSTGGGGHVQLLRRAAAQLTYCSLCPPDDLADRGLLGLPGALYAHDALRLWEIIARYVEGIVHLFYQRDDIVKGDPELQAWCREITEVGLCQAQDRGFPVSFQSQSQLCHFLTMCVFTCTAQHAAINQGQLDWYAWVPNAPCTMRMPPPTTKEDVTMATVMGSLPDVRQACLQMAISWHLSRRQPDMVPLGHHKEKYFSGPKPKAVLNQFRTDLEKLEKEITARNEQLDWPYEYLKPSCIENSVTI
#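 Hydroperoxide output read as Fe(III)-xylenol orange absorbance, 573-to-405 nm ratio, after 30 min reaction with 40 uM arachidonic acid. Enzyme: 150 nM purified human 12hLO, 15 min compound preincubation; 25 mM Hepes pH 7.0, room temperature.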
# HPGD block: qHTS Assay for Inhibitors of HPGD (15-Hydroxyprostaglandin Dehydrogenase). 15-hydroxyprostaglandin dehydrogenase [NAD(+)] (Homo sapiens), P15428. purified HPGD, NADH fluorescence kinetic, PGE2 substrate. Potency, µM, without a hit: at the highest dose activity change, negative = inhibition, usual class: inhibitors. 4.3% of 150,000 active. AID 894, 2007; further: potency means the concentration at half of the fitted maximal effect
#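 20 nM HPGD preincubated 15 min at room temperature with compound in 50 mM Tris-HCl pH 8, 0.01% Tween 20. Started with 1 mM NAD+ and 30 uM prostaglandin E2; NADH fluorescence (360/450 nm) read 5 times over 30-s intervals, last minus first.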
# IMPase cell inh: qHTS Assay for Identifying the Cell-Membrane Permeable IMPase Inhibitors | 120,000 tested, under 10 active | CHO-M1 cells, IP1 accumulation, HTRF TR-FRET ratio | inhibition (IP1 accumulation), % at 46.1 µM | AID 901, 2007; active means well fitted curve in the direction sought with a large enough effect in the signal ratio, not every such curve was filed as active; inconclusive means small, poorly fitted or top-dose-only effect, or a change in a side signal; inactive means no such curve, though single readings can be large or run the other way; the % refers to the signal ratio;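 further: cells stimulated with carbachol in lithium chloride buffer; plate controls were DMSO basal wells for no effect and reference inhibitor wells for full effect; higher means more IMPase inhibition seen as more IP1 and lower FRET ratio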
#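 Carbachol-driven Gq signalling in CHO-M1 cells (2000/well) generates IP1. Compounds that block IMPase raise IP1 and so reduce the FRET signal from Eu-anti-IP1 and d2-IP1 after a 10 min room-temperature lysis.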
# * = called active by the depositor; ? = inconclusive; . = no result shown; [ ] = another dose, or the depositor's remark. Shown are actives, neighbours in structure and some others; about 11% of the full set was active somewhere. Unless noted, the call rests on the fitted dose curve; in most records, active means well fitted inhibition curve with a large enough effect (not every such curve was filed as active); inconclusive means small, poorly fitted or top-dose-only effect, or another doubt; inactive means no such curve, though single readings can be large or run the other way. Unless noted, on the % scale 0 is the no-effect control and ±100 the full control effect.
SMILES,ALDH1A1 inh,PNC assembly inh,IMPase Li cell,ALOX12 inhib,HPGD block,IMPase cell inh
Cc1scc(-c2n[nH]c(=S)n2Cc2ccccc2)c1C,-10%,-28,5%,-1%,?,.
CCN(CC)C(=O)c1ccc(S(=O)(=O)N2CCC(c3nc4ccccc4s3)CC2)cc1,-5%,-100*,13%,4%,-21%,-11
COCCn1c(C)cc(C2=NNC(=Nc3ccccc3)SC2)c1C,?,2,21%[38.3 µM],-18%,-15%,-1
COc1ccc2c(c1)OC(=O)CC2c1ccccc1C (centres undefined),-7%[120 µM],.,0%,-3%[0.00818 µM],-7%,.
CC(=O)c1cccc(NC(=S)NC(=O)CC(C)(C)C)c1,-4%,14,-4%[38.3 µM],-4%,16µM*,2
CCOC(=O)N1CCC(N2Cc3cccc(C(=O)NCc4ccc(OC)cc4)c3C2=O)CC1,20µM*,-13,14%,-2%,-8%,.
Cc1ccc2[nH]c(=O)c(CN(Cc3ccco3)C(=O)c3ccncc3)cc2c1,-15%,-23,-10%[38.3 µM],-6%,-17%,2
O=C(Cn1nc(-c2ccccc2)c2ccccc2c1=O)Nc1ccc2c(c1)nc1n2CCOC1,4%,18,-6%[38.3 µM],-7%,-13%,8
CCOc1ccc(C(=O)N2CCCCCC2)cc1,-8%,38,5%[38.3 µM],5%,2µM*,-5
Cc1ccc(N2CCCn3c2nc2c3c(=O)n(CCN3CCOCC3)c(=O)n2C)cc1,0%,4,1%[38.3 µM],-4%,-16%,-9
COc1ccc(-c2csc(-c3[nH]cnc3N)n2)cc1,7.1µM*,.,-3%,.,.,.
CN(C)Cc1ccccc1-c1cncnc1Nc1ccccc1,?,.,24%,.,.,.
Cc1cc([N+](=O)[O-])cnc1N1CCOCC1,-3%,-114*,-4%,-2%,-3%,.
COc1ccc(OC)c(N(CC(=O)Nc2ccc3c(c2)OCO3)S(=O)(=O)c2ccccc2)c1,-6%,8,52%[38.3 µM],-3%,32µM*,-15[1.84 µM]
COc1ccc(S(=O)(=O)N2CCC(C(=O)NC(C)c3ccccc3)CC2)cc1 (centres undefined),.,.,.,.,.,5
Cc1ccc(NC(=O)CN2C(=O)S/C(=C\c3ccc(-c4cccc(C(=O)O)c4C)o3)C2=O)cc1,?,-5,17%[38.3 µM],-6%,10µM*,-3
COC(=O)c1ccccc1NC(=O)c1cnn2cccnc12,2%,.,5%,.,.,.
CC(Oc1ccccc1)C(=O)NC1CCN(Cc2ccccc2)CC1 (centres undefined),3%,-84*,46%[38.3 µM],-1%,-5%,8
C=CCn1c(SCC(=O)NCCOC)nc2scc(-c3ccco3)c2c1=O,7.9µM*,11,7%[38.3 µM],-30%,-13%,-6
COc1ccccc1-c1cc(-n2ccnc2)ncn1,?,.,-1%,.,.,.
C/C(=N/Nc1nc(-c2ccc(Cl)cc2)cs1)c1cccs1,16µM*,?,42%[38.3 µM],-8%,-13%,6
O=C(NCCc1c[nH]c2ccccc12)c1cc2sccc2n1Cc1ccccc1,?,-8,14%[38.3 µM],-15%,-20%,9
CCOc1ccc(C(=O)c2ccc(O)c(O)c2O)cc1,9.5µM*,.,-2%,-25%,?,.
COc1ccc(N2C(=O)CC(N3CCN(c4ccc(S(=O)(=O)N5CCCC5)cc4)CC3)C2=O)cc1 (centres undefined),22µM*,-26,18%[38.3 µM],3%,7%,14
CCC(=O)OCC(=O)[C@@]1(OC(=O)CC)[C@H](C)C[C@@H]2[C@@H]3[C@H]([C@@H](O)C[C@@]21C)[C@]1(C)C=CC(=O)C=C1C[C@@H]3Cl,0%[20.9 µM],.,8%,-2%[25.6 µM],-1%,5[20.6 µM]
O=C(CN1CCN(Cc2ccccc2)CC1)NCCNc1ccc([N+](=O)[O-])cn1,9.5µM*,.,12%,.,.,.
CCCCCCCCCCCCCCCC(=O)NCCCC(=O)O,6%,.,-14%,-2%,-3%,.

# Screens as filed in PubChem.
